# Assay results taken from the supplement of paper PMC3334620.
# Whole data set: some 33,000 sequences, median “E-score (-0.5 to 0.5)” near -0.056, cut for the highest 2% near 0.38. Only a selection was taken, and the highest values are over-represented in it overall.
# Biological target: Stb4 (UniProt P50104)
# Test: PBM E-score (8-mer binding enrichment) (E-score (-0.5 to 0.5)); higher = stronger / more preferred TF binding
# Details: protein concentration: 200 nM; construct: GST-DNA-binding domain
# Method in brief: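 PURExpress in vitro transcription/translation supplied GST-tagged yeast transcription factors, either full-length or DNA-binding domain. Applied at about 100-200 nM to universal all-10-mer Agilent arrays double-stranded by primer extension, the bound protein was detected with fluorescent anti-GST. E-scores, modified Wilcoxon-Mann-Whitney statistics, were given by the Universal PBM Analysis Suite to ungapped eight-base words pooled with their reverse complements after masliner normalisation.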
# UniProt P50104, sequence (P50104 whole entry): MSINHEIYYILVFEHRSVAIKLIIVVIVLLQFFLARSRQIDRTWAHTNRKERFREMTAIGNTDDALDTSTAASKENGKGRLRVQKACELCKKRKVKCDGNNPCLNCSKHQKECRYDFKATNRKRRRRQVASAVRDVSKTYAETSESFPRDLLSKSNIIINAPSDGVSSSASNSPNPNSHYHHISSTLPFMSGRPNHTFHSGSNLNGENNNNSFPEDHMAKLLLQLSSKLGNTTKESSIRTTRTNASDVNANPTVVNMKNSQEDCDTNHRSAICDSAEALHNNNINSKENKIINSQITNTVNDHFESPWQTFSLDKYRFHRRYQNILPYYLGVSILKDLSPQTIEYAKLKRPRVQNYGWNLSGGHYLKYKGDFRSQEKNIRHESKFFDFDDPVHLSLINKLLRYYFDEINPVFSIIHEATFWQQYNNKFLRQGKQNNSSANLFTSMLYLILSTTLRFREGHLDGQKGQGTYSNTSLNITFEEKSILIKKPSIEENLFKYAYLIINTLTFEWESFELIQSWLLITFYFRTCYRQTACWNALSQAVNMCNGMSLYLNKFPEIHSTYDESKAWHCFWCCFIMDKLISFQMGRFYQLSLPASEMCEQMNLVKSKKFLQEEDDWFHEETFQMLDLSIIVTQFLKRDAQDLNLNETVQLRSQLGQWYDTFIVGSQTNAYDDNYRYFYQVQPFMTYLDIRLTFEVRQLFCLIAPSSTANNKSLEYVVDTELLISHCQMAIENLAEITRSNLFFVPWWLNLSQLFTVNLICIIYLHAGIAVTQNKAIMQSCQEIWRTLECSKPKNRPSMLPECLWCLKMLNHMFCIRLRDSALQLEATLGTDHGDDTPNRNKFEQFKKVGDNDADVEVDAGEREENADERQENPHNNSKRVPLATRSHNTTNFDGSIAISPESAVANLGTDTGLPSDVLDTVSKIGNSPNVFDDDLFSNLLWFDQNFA
row,Sequence,PBM E-score
1,ATTGACGA,-0.138
2,TGGAACAA,-0.2
3,GCCTCGCC,0.0101
4,ACCTACGA,-0.199
5,CTTCGGTA,0.383
6,CGCAAGAA,0.0756
7,CAGCCAAA,-0.0614
8,ATCCCGGC,0.323
9,TAACCGAA,0.431
10,AGTCCGGC,0.0945
11,CCCGAGCA,0.405
12,AGTTTCCG,0.437
13,GACGGAAA,0.36
14,ATGGGACA,-0.0554
15,GCCCGGAA,0.423
16,CCCCCGAG,0.352
17,GAGTCGGA,0.387
18,GCGGGAGA,0.227
19,AACCTCGG,0.452
20,GATAAGAC,0.0398
21,ATGGGATG,-0.0874
22,CACAGATG,-0.0862
23,CCGTTCCC,0.273
24,CTTAAAAA,-0.232
25,TCATCCGA,0.473

row,Sequence,PBM E-score
1,CCGCGCAA,0.0559
2,ATGTAGCC,0.136
3,GCCGAAAA,0.438
4,CATTTCCA,-0.196
5,GTCGGACA,0.22
6,AGTTCCCC,0.138
7,GTGACCAA,-0.203
8,AGTCTCGA,-0.0187
9,AGTGTGAT,-0.0318
10,TCGGCAGA,0.41
11,TCAGATCA,-0.235
12,CGAGATAG,0.00411
13,ACGCCGTA,-0.208
14,CTCGAATA,0.0163
15,AAAAGGGC,-0.141
16,GGGGTTAA,0.0779
17,ATATCGGC,0.316
18,GTCAGACA,-0.0277
19,TGGCTAAA,0.0298
20,ATACCCTG,-0.0928
21,AAAGACAT,-0.14
22,CATTTCCG,0.421
23,AACATCCC,0.232
24,CCACCCGA,0.379
25,CGCTCCCA,-0.0934

row,Sequence,PBM E-score
1,TTTCGAAA,-0.307
2,CTACGCCA,-0.271
3,CCGGATCC,0.395
4,GTAACGGA,0.281
5,GCGAGCTA,-0.0842
6,GCCTACGC,-0.306
7,ATATTCCC,0.32
8,ATCTTAAG,-0.187
9,GCGGGTAA,0.325
10,ACGAATAC,-0.0867
11,TAGCCAAA,0.0424
12,CCCGCATC,0.101
13,GCCGACGA,0.285
14,CGATTCTC,0.0534
15,AGATTCCC,0.127
16,CAGAGGCG,-0.0504
17,CCGGTCCG,0.389
18,TAGTAACA,-0.0586
19,AAACCCGA,0.403
20,CGTTGATA,0.0343
21,GAAACGTC,0.0218
22,GCTCGTAC,-0.0377
23,CCTGGCGA,-0.204
24,AGCGCTCA,-0.191
25,CTAAAATC,-0.12

row,Sequence,PBM E-score
1,AAGCCGAG,0.401
2,GTTCCAAA,-0.0427
3,CCGATCCA,0.238
4,ATCTATGG,-0.184
5,ACGAGTAC,-0.106
6,CAAATCCC,0.141
7,AAATCATT,-0.067
8,AATCTCGG,0.434
9,AATATCCC,0.247
10,CGTTCCTA,-0.00632
11,CAGCCTGG,-0.203
12,GCCGGAAA,0.401
13,CCCGCAAC,0.228
14,CAGGCCAA,-0.0749
15,GGATTCCA,0.13
16,ACCCATAG,-0.221
17,ATGCCGCA,0.0956
18,ATCGCATG,-0.117
19,ATGTGCCC,-0.048
20,ACATCCGA,0.486
21,AAGGCCTT,-0.207
22,GCAAAAAC,-0.0252
23,GCGCAAAC,-0.0362
24,CTTCGGAC,0.386
25,CTGCAAAG,-0.28

row,Sequence,PBM E-score
1,CACTGCCA,-0.176
2,CCCTTCGC,-0.135
3,CTCCTGGC,-0.113
4,TTCGAGAA,-0.207
5,CTGATCCA,-0.0972
6,AACACCCC,0.0426
7,GACCCTGC,0.1
8,GATACCGA,0.291
9,ACTTTTCG,0.0867
10,GGCGCCGA,0.317
11,CAAGCGAG,0.0404
12,GTCGCAGA,-0.195
13,GAGCCGAC,0.296
14,ACCACATG,-0.182
15,AATCCGCC,0.218
16,CGGGCCCA,0.11
17,ACGAGCGC,-0.0806
18,AGGTTCGA,-0.0841
19,AGCCCCTA,-0.139
20,ATTCGGCA,0.438
21,AACCCGCA,0.156
22,CACTGTGA,-0.018
23,CGTCCGGA,0.3
24,ATCTCGAA,-0.0183
25,GATGCGGC,0.0547

row,Sequence,PBM E-score
1,TCACGGCA,0.114
2,CTAGGAAC,-0.00703
3,ACACGAGA,-0.19
4,AACGGATA,0.439
5,ACGCCAGG,-0.0466
6,TATCAAGA,-0.216
7,GGGTCGGA,0.392
8,ACGAAGAG,-0.117
9,CCATCCGC,0.28
10,CGATTTGA,-0.0548
11,AGATCCGG,0.366
12,CCGGGGTA,0.155
13,CCTTCCTA,-0.354
14,TATAGCCA,-0.113
15,CCCCGAGC,0.371
16,AGCCGAAG,0.391
17,GAATCTTA,-0.0785
18,ATTCGGCC,0.271
19,AATTTCGC,0.123
20,GCCGGATA,0.409
21,CCCCGAGA,0.326
22,GATCCAAC,0.104
23,GACGAAGC,-0.142
24,ACGGGAGA,0.12
25,AGGCAGGA,-0.188

row,Sequence,PBM E-score
1,ACCCGAAG,0.424
2,GCCTAGAC,-0.139
3,CTCCGGAA,0.391
4,ACTCGGAT,0.467
5,GCGAGTGA,-0.0567
6,CGCGGAAA,0.316
7,GTAAGTAC,0.00926
8,CGGGTATC,0.404
9,AGCGGATA,0.386
10,TCCCGAGA,0.453
11,CGACCAAG,-0.184
12,CCCGAGGG,0.404
13,GGTCCGAA,0.416
14,CGAACGGA,0.327
15,TCATCGGA,0.403
16,ATCGGAGC,0.282
17,GCGCCGAA,0.388
18,ACTTGGTA,-0.265
19,CGACTCGC,-0.0581
20,AGCCGAGG,0.437
21,AACCGGAT,0.383
22,AATTCGGC,0.357
